Cy5 interf NS3h: Cy5 fluorescence quenchers or enhancers, artefact control for HCV NS3 helicase inhibitor project, biochemical, ChemBridge library, Cy5 readout; Cy5-dT15 DNA with NS3h, fluorescence interference; actives lie on both sides; signal over control mean, under 1 quenches; fluorescence interference ratio at 100 µM; hit rate 6% among 16,000;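 active = compound fluorescence over control fluorescence at most 0.8, a quencher, or at least a set upper limit, an enhancer; inactive = ratio between 0.8 and the set upper limit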
HCV NS3h FP: HCV NS3 helicase inhibitors, primary screen, biochemical, fluorescence polarization, ChemBridge library. AID 687043, 2013. hit rate 1.6% among 16,000. inhibition, % at 100 µM. NS3h Cy5-dT15 DNA binding. Hepatitis C virus NS3 helicase;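 active = inhibition above the average over every tested compound plus 3 SD, cut at about 40% in these data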
NS3h confirm: HCV NS3 helicase inhibitors, retest, confirmation, biochemical, fluorescence polarization, ChemBridge library. hit rate 20% among 240. NS3h binding to Cy5-dT15 DNA. inhibition, % at 100 µM. shares compounds with HCV NS3h FP;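 active = percent inhibition of 50% or more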
SSB FP counter: E. coli SSB-DNA binding inhibitors, counter-screen for HCV NS3 helicase inhibitor project, biochemical, fluorescence polarization, selected ChemBridge compounds | hit rate 40% among 240 | inhibition, % at 100 µM | E. coli SSB binding Cy5-dT15 | shares compounds with HCV NS3h FP;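 active = inhibition of at least 50%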;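 note: displacers lower Cy5 polarization so higher inhibition means more SSB displaced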
Target sequence (P0AGE0 whole entry, looked up): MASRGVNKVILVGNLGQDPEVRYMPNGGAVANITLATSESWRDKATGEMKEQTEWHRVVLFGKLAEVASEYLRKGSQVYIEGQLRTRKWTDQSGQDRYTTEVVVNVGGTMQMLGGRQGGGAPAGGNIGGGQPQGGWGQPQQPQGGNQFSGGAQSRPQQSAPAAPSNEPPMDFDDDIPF
Cy5 SSB fluor CB: Cy5 fluorescence interference with SSB-bound oligo, artefact control for HCV NS3 helicase inhibitor project, biochemical, E. coli SSB, selected ChemBridge compounds. hit rate 8% among 240. Cy5-dT15/E. coli SSB fluorescence interference; actives lie on both sides. shares compounds with HCV NS3h FP. fluorescence interference ratio at 100 µM;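 active = fluorescence interference ratio at or above 1.2, signal boosting, or at or below 0.8, signal quenching; inactive = ratio between 0.8 and 1.2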;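 note: ratio of compound well signal to mean negative control signal so 1 means no effect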
Cy5 interf conf: Cy5-DNA-NS3h complex fluorescence interference, confirmation, artefact control for HCV NS3 helicase inhibitor project, biochemical, ChemBridge library. Cy5-dT15 DNA/NS3h fluorescence interference counterscreen. shares compounds with HCV NS3h FP. hit rate 44% among 240. fluorescence interference ratio at 100 µM, hits read low. AID 720489, 2013;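 active = fluorescence interference ratio at or below 0.8 quencher or at or above a set limitenhancer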;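 note: ratio of compound fluorescence to mean of negative controls so 1 means no interference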
Numbers without * were called inactive; ! = repeats disagree. Compounds with a hit are over-represented: about 7.6% of the library has one in this group of screens.

SMILES	Cy5 interf NS3h	HCV NS3h FP	others
Cc1cc(OCc2ccc(F)cc2)c2c3c(c(=O)oc2c1)CCC3	1.1	4
CN(C)c1ccc(C=C2C(=O)NC(=S)N(c3ccccc3F)C2=O)cc1	1	34
Cc1cc(C=C2C(=O)NC(=O)NC2=O)c(C)n1-c1cccnc1	1.1	47*	NS3h confirm=-3;SSB FP counter=8;Cy5 SSB fluor CB=1;Cy5 interf conf=0.76*
O=[N+]([O-])c1ccc(N2CCCC2)c(F)c1Br	0.84	-3
N#CC1=C(N)Oc2c(c(=O)oc3ccccc23)C1c1cccc([N+](=O)[O-])c1 (configuration not stated)	1.1	19
CC(C)Oc1ccc(Br)cc1C=C1C(=O)NC(=O)NC1=O	1.1	15
O=C1NC(=O)C(=Cc2ccc(OCc3cccc(C(=O)O)c3)cc2)C(=O)N1	1.1	-4
COc1ccc(C=C(C#N)C#N)cc1O	1	27
COc1ccc2[nH]cc(CCN)c2c1	0.76*	7
CC(C)N1CCN(Cc2cc(Br)ccc2O)CC1	0.95	-13
Cc1cc(-c2ccc(C=C3C(=O)NC(=S)NC3=O)o2)cc([N+](=O)[O-])c1C	0.93	17
Cc1ccc(N2C(=O)CC(=O)NC2=S)cc1	1	3
O=C(Nc1cccc2ccccc12)NC1CN2CCC1CC2 (configuration not stated)	1.1	-1
Cn1c(O)c(C=C2C=CC=N2)c(=O)[nH]c1=O	0.89	14
CCCc1ccc(OCCNc2ccc([N+](=O)[O-])c3cccnc23)cc1	1	11
CC1=NN(c2ccccc2)C(=O)C1=Cc1c(O)[nH]c(=O)[nH]c1=O	0.71*	14
CCCCC1(C)NCCN2C(=O)CSC21 (configuration not stated)	1.1	3
Cc1ccc(C=C2C(=O)N(C)C(=O)N(C)C2=O)o1	1	10
CN1C(=O)C(=Cc2ccc(-c3cccc(C(=O)O)c3)o2)C(=O)N(C)C1=O	0.97	32
Cc1cc([N+](=O)[O-])nn1CC(=O)Nc1ccc(Cl)cc1C(=O)c1ccccc1	0.57*	9
COC(=O)c1[nH]cnc1C(=O)Nc1ccc(Cl)cc1C(=O)c1ccccc1	0.72*!	16
CC(Nc1ccc([N+](=O)[O-])c2cccnc12)c1ccc(Br)cc1 (configuration not stated)	0.68*	26
COc1ccc(C=C(C#N)C#N)c(OC)c1	1	6
Cc1cc(C=C2C(=O)NC(=O)NC2=O)c(C)n1C	0.93	-2
COc1cccc(CN2CCN(Cc3ccc(C)cc3)CC2)c1	1.1	-8
SMILES	Cy5 interf NS3h	HCV NS3h FP	others
O=C1NC(=S)NC(=O)C1=Cc1ccc(-c2cc(Cl)c([N+](=O)[O-])cc2Cl)o1	0.88	25
OC1C2CCCC1C(N1CCCCC1)CC2 (configuration not stated)	0.99	1
CCN1C(=O)C(=Cc2ccc(N(CC)CC)cc2)C(=O)N(CC)C1=S	2*	55*	NS3h confirm=29;SSB FP counter=7;Cy5 SSB fluor CB=1.2;Cy5 interf conf=1.4*
O=C1CC(=O)N(c2ccc(Cl)c(Cl)c2)C(=S)N1	0.62*	19
COc1ccc(C=C2C(=O)NC(=S)NC2=O)c(OC)c1	0.78*	11
COc1ccc(CCNCc2cccc(Br)c2)cc1OC	1.1	-6
O=[N+]([O-])c1ccc(NCC(O)c2ccccc2)c2ncccc12 (configuration not stated)	0.65*	36
O=C1NC(=O)C(=Cc2ccc(O)c(O)c2)C(=O)N1	0.97	35
O=C(Cn1c[n+]([N-][N+](=O)[O-])cn1)N1CCN(C(=O)Cn2c[n+]([N-][N+](=O)[O-])cn2)CC1	1.1	0
Cc1ccc(N2C(=O)/C(=C/c3ccc(-c4cccc(C(=O)O)c4)o3)C(=O)NC2=S)cc1	1	83*	NS3h confirm=55*;SSB FP counter=105*;Cy5 SSB fluor CB=0.81;Cy5 interf conf=0.93
Cc1ccc(N2C(=O)/C(=C/c3ccc(-c4ccc(C(=O)O)cc4)o3)C(=O)NC2=S)cc1	0.99	50*	NS3h confirm=45;SSB FP counter=62*;Cy5 SSB fluor CB=0.85;Cy5 interf conf=0.93
O=C1NC(=O)C(=Cc2ccccc2OCc2ccccc2Cl)C(=O)N1	0.58*	56*	NS3h confirm=25;SSB FP counter=28;Cy5 SSB fluor CB=0.92;Cy5 interf conf=0.73*
CCOc1ccc(NC(=S)NC2CN3CCC2CC3)cc1 (configuration not stated)	0.99	-9
Cc1cc(OCC(N)=O)c2c3c(c(=O)oc2c1)CCC3	1.2	16
